# From paper PMC5540273 (PLoS ONE, 2017)
# How the values were obtained:
# Conditions in all cases: concentration: 1 μM, replicates: in singlicate; n = 1
# MYLK4 = tested on: MYLK4
# MYLK = tested on: MYLK
# MYO3A = tested on: MYO3A
# MYO3B = tested on: MYO3B
# NDR1 = tested on: T1, NDR1
# T1 construct: gene STK38
# NDR2 = tested on: NDR2
# NEK10 = tested on: NEK10
# NEK11 = tested on: NEK11
# NEK1 = tested on: NEK1
# NEK2 = tested on: NEK2
# NEK3 = tested on: NEK3
# NEK4 = tested on: NEK4
# NEK5 = tested on: NEK5
# NEK6 = tested on: NEK6
# NEK7 = tested on: NEK7
# NEK9 = tested on: NEK9
# NIK = tested on: T2, NIK
# T2 construct: gene MAP3K14
# NIM1 = tested on: T3, NIM1
# T3 construct: gene MGC42105
# NLK = tested on: NLK
# OSR1 = tested on: T4, OSR1
# T4 construct: gene OXSR1
# 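Note: KINOMEscan kinase panel screen.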
Compound,%Inh (MYLK4),%Inh (MYLK),%Inh (MYO3A),%Inh (MYO3B),%Inh (NDR1),%Inh (NDR2),%Inh (NEK10),%Inh (NEK11),%Inh (NEK1),%Inh (NEK2),%Inh (NEK3),%Inh (NEK4),%Inh (NEK5),%Inh (NEK6),%Inh (NEK7),%Inh (NEK9),%Inh (NIK),%Inh (NIM1),%Inh (NLK),%Inh (OSR1)
Cc1cccc(-c2nc(Nc3ccc4[nH]nnc4c3)c3ccccc3n2)n1 [GW867587],1%,0%,0%,0%,0%,6%,0%,0%,0%,0%,22%,0%,2%,0%,0%,0%,21%,0%,0%,0%
COc1cc2c(Nc3cccc(NC(=O)c4ccccc4)c3)ncnc2cc1OCCCN1CCOCC1 [GSK223810],2%,2%,0%,0%,0%,0%,0%,0%,1%,2%,0%,0%,0%,0%,0%,21%,0%,0%,33%,16%
Fc1cccc(COc2ccc(Nc3ncnc4sc(-c5ccc[nH]5)cc34)cc2Cl)c1 [GW707818],13%,13%,17%,0%,23%,17%,4%,24%,0%,15%,1%,0%,31%,0%,0%,17%,0%,14%,23%,0%
COC(=O)c1cccc(NC(=O)NCCNc2ccnc(Nc3ccc(F)cc3)n2)c1 [GSK1379883],6%,11%,31%,0%,0%,27%,8%,10%,0%,0%,0%,0%,17%,0%,0%,11%,9%,0%,0%,4%
Nc1nccc2scc(-c3ccc4c(c3)CCN4C(=O)Cc3cc(F)ccc3F)c12 [GSK2587663],0%,24%,0%,0%,0%,0%,12%,9%,0%,7%,0%,9%,6%,0%,0%,4%,0%,18%,2%,5%
Cl.Fc1ccccc1COc1ccc(Nc2ncnc3ccc(-c4nnc(C(F)(F)F)o4)cc23)cc1Cl [GW424170],0%,0%,0%,0%,0%,16%,0%,0%,0%,0%,0%,0%,4%,0%,0%,0%,10%,0%,0%,0%
Cc1ccc(O)cc1Nc1cc(C(F)(F)F)nc2ccc(-c3ccncc3)cc12 [GW630823],0%,6%,6%,0%,0%,6%,0%,0%,0%,2%,0%,0%,6%,8%,58%,42%,0%,0%,10%,0%
OCCOCCn1ccc2ncnc(Nc3ccc(Oc4cccc(Cl)c4)c(Cl)c3)c21,0%,0%,0%,0%,30%,0%,0%,0%,0%,0%,10%,0%,0%,0%,0%,0%,0%,0%,0%,0%
Fc1cccc(COc2ccc(Nc3ncnc4nn5ccccc5c34)cc2Cl)c1 [GW689066],0%,0%,18%,0%,55%,0%,0%,11%,0%,0%,0%,0%,0%,0%,0%,4%,0%,13%,7%,3%
Cn1ccc2ncnc(Oc3ccc(NC(=O)Nc4cccnc4)c(Cl)c3)c21,0%,0%,0%,1%,0%,14%,0%,0%,0%,0%,9%,0%,0%,8%,0%,3%,0%,0%,0%,7%
NC(=O)c1sc(-n2cnc3ccccc32)cc1OCc1ccccc1F [GSK1024306],6%,2%,3%,0%,0%,11%,22%,32%,0%,0%,0%,0%,0%,0%,0%,0%,0%,20%,1%,1%
COc1ccc(Nc2nccc(N3CCC(NC(=O)Nc4ccc5c(c4)OCO5)C3)n2)cc1 (stereo not drawn) [GSK1379745],0%,25%,0%,3%,0%,0%,0%,0%,0%,0%,0%,3%,25%,7%,3%,0%,1%,22%,0%,12%
Clc1cc(Nc2ncnc3cc[nH]c23)ccc1OCc1ccccn1,9%,17%,24%,20%,14%,0%,0%,0%,5%,0%,22%,6%,0%,16%,0%,7%,0%,35%,0%,2%
O=C(Nc1ccccc1F)NC1CCN(c2ccnc(Nc3ccc(F)cc3)n2)C1 (stereo not drawn) [GSK1379722],0%,0%,2%,0%,12%,0%,22%,2%,0%,0%,4%,9%,12%,0%,0%,0%,14%,15%,17%,0%
CS(=O)(=O)CCNCc1ccc(-c2ccc3ncnc(Nc4ccc(OCc5ccccc5)c(Cl)c4)c3c2)o1.Cl [GW574783],2%,7%,0%,0%,0%,0%,23%,26%,0%,0%,0%,5%,0%,0%,0%,0%,100%,0%,12%,0%
Fc1ccc(Nc2nccc(-c3c(-c4ccc(Cl)cc4)nn4ncccc34)n2)cc1F [GW829058],0%,38%,15%,21%,24%,28%,19%,25%,17%,16%,11%,8%,13%,21%,0%,5%,43%,34%,70%,28%
Nc1n[nH]c2nnc(-c3ccccc3)cc12 [SB-517389],24%,19%,0%,0%,14%,0%,17%,0%,0%,5%,29%,21%,27%,0%,0%,7%,0%,15%,36%,0%
O=C(Nc1ccccc1)Nc1ccc(Oc2ccc3nccn3n2)cc1,0%,11%,0%,0%,16%,0%,0%,0%,0%,0%,8%,0%,20%,0%,0%,0%,0%,0%,2%,0%
Cc1ccc(C)c(NC(=O)NCCNc2ccnc(Nc3ccc(F)cc3)n2)c1 [GSK1379878],0%,8%,0%,0%,0%,16%,11%,17%,0%,0%,0%,0%,3%,0%,0%,9%,10%,0%,0%,0%
CN1c2ccc(-c3ccc(C(=O)NCCO)cc3)cc2-c2[nH]ncc2S1(=O)=O,0%,87%,6%,0%,26%,0%,0%,0%,8%,6%,45%,0%,0%,0%,0%,8%,37%,0%,0%,0%
COC(=O)c1c(-c2ccccc2)c2cc(Cl)ccc2c(=O)n1Cc1ccc(S(C)(=O)=O)cc1,5%,34%,0%,0%,0%,0%,13%,0%,0%,83%,4%,0%,0%,2%,0%,0%,0%,0%,0%,0%
